Data from the supplement of paper PMC13380429.

Tested on: Vero E6 infected with SARS-CoV-2
Test: inhibition of SARS-CoV-2 cytopathic effect; higher = more antiviral protection, active = above 15
Conditions: 48 h

Measured: inhibition of SARS-CoV-2 cytopathic effect

CCN(CC)CCNC(=O)c1cc(Cl)c(N)cc1OC [metoclopramide]
inactive: 1 nM -0.44% | 8.33 nM 0.96% | 100 nM 0.31% | 833.33 nM -0.29% | 10000 nM -1.37%

CCC(C)SSc1ncc[nH]1 (stereo not given)
inactive: 1 nM -1.26% | 8.33 nM -14.1% | 100 nM 1.61% | 833.33 nM 2.44% | 10000 nM -1.36%

O=S(=O)(O)c1ccc2[nH]c(-c3ccccc3)nc2c1 [phenylbenzimidazole-sulfonic-acid]
inactive: 1 nM -0.84% | 8.33 nM 2.98% | 100 nM 1.91% | 833.33 nM 4.9% | 10000 nM -7.89%

CCc1cc2c(cc1N1CCC(N3CCOCC3)CC1)C(C)(C)c1[nH]c3cc(C#N)ccc3c1C2=O [alectinib]
inactive: 1 nM 0.52% | 8.33 nM 1.4% | 100 nM -0.38% | 833.33 nM -1.14% | 10000 nM 0.15%

C[C@@]1(C(=O)O)NCCc2cc(O)c(O)cc21 [salsolinol-1-carboxylic-acid]
inactive: 1 nM 0.05% | 8.33 nM -1.48% | 100 nM -1.16% | 833.33 nM 2.45% | 10000 nM 1.69%

COC(=O)N1CCN(Cc2cccc(NC(=O)Nc3ccc(C)nc3)c2F)CC1 [omecamtiv-mecarbil]
inactive: 1 nM -0.03% | 8.33 nM 0.93% | 100 nM -0.98% | 833.33 nM 0.86% | 10000 nM 3.03%

O=C(NC(O)C(Cl)(Cl)Cl)NC(O)C(Cl)(Cl)Cl (stereo not given) [dicloralurea]
inactive: 1 nM -4.23% | 8.33 nM -2.71% | 100 nM -0.82% | 833.33 nM -3.4% | 10000 nM -4.69%

Cc1ccc(-c2ncc[nH]2)cc1NC(=O)c1ccc(OCc2ccccn2)cc1
inactive: 1 nM -1.02% | 8.33 nM -0.95% | 100 nM -2.09% | 833.33 nM -4.18% | 10000 nM -4.54%

CC1(C)S[C@@H]2[C@H](NC(=O)Cc3ccccc3)C(=O)N2[C@H]1C(=O)O [benzylpenicillin]
inactive: 1 nM -3.59% | 8.33 nM -1.58% | 100 nM -1.25% | 833.33 nM -1% | 10000 nM -2.39%

CC(N)Cc1ccc(O)cc1 (stereo not given) [hydroxyamphetamine]
inactive: 1 nM 1.55% | 8.33 nM -1.8% | 100 nM 2.28% | 833.33 nM 0.63% | 10000 nM 1.86%

O=c1c(-c2ccccc2)c1-c1ccccc1 [diphencyprone]
inactive: 1 nM -0.95% | 8.33 nM 0.49% | 100 nM -1.61% | 833.33 nM -1.95% | 10000 nM 5.98%

COc1ccccc1OC(=O)c1ccccc1OC(C)=O [guacetisal]
inactive: 1 nM -0.24% | 8.33 nM -1.18% | 100 nM 1.85% | 833.33 nM 4.31% | 10000 nM -0.68%

Cn1c(Nc2ccc(C(F)(F)F)cc2)nc2cc(Oc3ccnc(-c4ncc(C(F)(F)F)[nH]4)c3)ccc21
inactive: 1 nM 0.79% | 8.33 nM 1.69% | 100 nM 0.4% | 833.33 nM 0.16% | 10000 nM 4.48%

O=C1C(O)=C(O)C(=O)C(O)=C1O [tetroquinone]
inactive: 1 nM -0.23% | 8.33 nM 0.57% | 100 nM 1.71% | 833.33 nM -0.73% | 10000 nM -0.73%

C[C@H]1C[C@@H]2[C@H]([C@@H](O)C[C@@]3(C)[C@H]2CC[C@]3(O)C(=O)COC(=O)CCC(=O)O)[C@@]2(C)C=CC(=O)C=C12 [methylprednisolone-sodium-succinate]
inactive: 1 nM -0.2% | 8.33 nM 2.8% | 100 nM 0.5% | 833.33 nM -0.11% | 10000 nM -2.89%

COc1ccc(C2(O)CCC(N3CC[C@@H](NC(=O)CNC(=O)c4cccc(C(F)(F)F)c4)C3)CC2)cn1 (stereo not given in full)
inactive: 1 nM -0.385% | 8.33 nM 0.89% | 100 nM -1.07% | 833.33 nM -1.1% | 10000 nM -0.44%

O=c1c(O)c(-c2ccc(O)c(O)c2)oc2cc(O)cc(O)c12 [quercetin]
inactive: 1 nM 1.33% | 8.33 nM 0.85% | 100 nM 0.21% | 833.33 nM 1.78% | 10000 nM 3.03%

O=S(=O)(F)Cc1ccccc1 [phenylmethylsulfonyl-fluoride]
inactive: 1 nM -2.45% | 8.33 nM -1.22% | 100 nM 2.93% | 833.33 nM 0.75% | 10000 nM 1.71%

COc1cc2c(cc1Cc1cccc(Cl)c1F)c(=O)c(C(=O)O)cn2[C@H](CO)C(C)C [elvitegravir]
inactive: 1 nM 2.45% | 8.33 nM 1.56% | 100 nM 1.54% | 833.33 nM 1.67% | 10000 nM -6.71%

C[C@@H](Oc1ccc(Cl)cc1)c1ccnc2ncnn12
inactive: 1 nM -0.64% | 8.33 nM 0.02% | 100 nM -0.48% | 833.33 nM -2.21% | 10000 nM -3.4%

Clc1cccc(SC2CCNCC2)n1 [anpirtoline]
inactive: 1 nM -4.7% | 8.33 nM -4.88% | 100 nM 1.08% | 833.33 nM 0.38% | 10000 nM -4.79%

CCN(CC)C(=O)Nc1ccc(OCC(O)CNC(C)(C)C)c(C(C)=O)c1 (stereo not given) [celiprolol]
inactive: 1 nM -3.29% | 8.33 nM 0.91% | 100 nM -0.73% | 833.33 nM -0.15% | 10000 nM -0.87%

O=C1NC(=O)/C(=C/c2ccc(-c3ccc(F)cc3O)o2)S1
inactive: 1 nM -0.52% | 8.33 nM -0.98% | 100 nM -0.46% | 833.33 nM -1.39% | 10000 nM -0.94%

O=C(Nc1ccc(-c2ccnc(Nc3ccc(N4CCOCC4)cc3)n2)cc1)C1CCCN1 (stereo not given)
inactive: 1 nM -1.37% | 8.33 nM -1.43% | 100 nM -0.97% | 833.33 nM -1.01% | 10000 nM 8.93%

Cc1ccc(S(=O)(=O)N2CCC[C@H]2c2ccc(F)cc2)cc1
inactive: 1 nM 0.31% | 8.33 nM -0.49% | 100 nM 0.49% | 833.33 nM 1.4% | 10000 nM 0.86%

CN1[C@@H]2CC[C@H]1C[C@@H](OC(c1ccc(F)cc1)c1ccc(F)cc1)C2 [3-alpha-bis-(4-fluorophenyl)-methoxytropane]
inactive: 1 nM 0.13% | 8.33 nM 1.33% | 100 nM -2.46% | 833.33 nM -1.34% | 10000 nM -5.09%

Cn1c(=O)c(F)c(Nc2ccc(I)cc2F)c2c(=O)n(C[C@@H](O)CO)cnc21
inactive: 1 nM -3.03% | 8.33 nM -6.23% | 100 nM -11% | 833.33 nM -11.6% | 10000 nM -12.3%

CCN(CCO)CCCOc1ccc2c(Nc3cc(CC(=O)Nc4cccc(F)c4)[nH]n3)ncnc2c1 [barasertib-HQPA]
inactive: 1 nM -1.93% | 8.33 nM -0.82% | 100 nM -3.04% | 833.33 nM -4.18% | 10000 nM -5.49%

O[C@H]1[C@H]2[C@H](O)CCCN2C[C@H]1O [swainsonine]
inactive: 1 nM -4.09% | 8.33 nM 2.85% | 100 nM 1.87% | 833.33 nM -1.43% | 10000 nM -5.03%

CC(CCc1ccccc1)NC(C)C(O)c1ccc(O)cc1 (stereo not given) [buphenine]
inactive: 1 nM 1.42% | 8.33 nM 1.45% | 100 nM -1.15% | 833.33 nM -0.63% | 10000 nM -2.78%

COc1ccc(C2=N[C@@H](c3ccc(Cl)cc3)[C@@H](c3ccc(Cl)cc3)N2C(=O)N2CCNC(=O)C2)c(OC(C)C)c1 [nutlin-3]
inactive: 1 nM 1.71% | 8.33 nM 1.61% | 100 nM 5.23% | 833.33 nM 5.08% | 10000 nM 3.38%

Cc1cc(O)c2c(=O)c3c(O)cc(O)c4c5c(O)cc(O)c6c(=O)c7c(O)cc(C)c8c1c2c(c34)c(c78)c65 [hypericin]
inactive: 1 nM 3.48% | 8.33 nM -1.72% | 100 nM -6.89% | 833.33 nM -0.08% | 10000 nM -4.81%

CN1C[C@@H](NS(=O)(=O)N(C)C)C[C@@H]2c3cccc4c3c(cn4C)C[C@H]21 [mesulergine]
inactive: 1 nM -0.67% | 8.33 nM 0.79% | 100 nM 0.56% | 833.33 nM 0.39% | 10000 nM 1.25%

CC(=O)N[C@@H](CCC(N)=O)C(=O)O [aceglutamide]
inactive: 1 nM 1.69% | 8.33 nM 3.16% | 100 nM 6.3% | 833.33 nM 1.78% | 10000 nM -5.34%

CCCN[C@@H]1CCc2c(OC)cccc2[C@@H]1C
inactive: 1 nM -1.51% | 8.33 nM -1.5% | 100 nM -0.05% | 833.33 nM -0.17% | 10000 nM -3.49%

CC1(C)[C@@H]2C[C@@H](O)[C@@](C)(O)[C@H]1C2 [2,3-cis/exo-pinanediol]
inactive: 1 nM -0.96% | 8.33 nM 1.89% | 100 nM 2.23% | 833.33 nM -0.64% | 10000 nM 2.13%

C=CC(=O)Nc1cccc(Nc2nc(Nc3ccc(NC4CN(CCF)C4)cc3OC)ncc2C(F)(F)F)c1
inactive: 1 nM 0.89% | 8.33 nM 1.87% | 100 nM 7.9% | 833.33 nM -5.81% | 10000 nM -24.6%

CCN(CC)CCCC(C)Nc1c2ccc(Cl)cc2nc2ccc(OC)cc12 (stereo not given) [mepacrine]
inactive: 1 nM 3.59% | 8.33 nM 0.39% | 100 nM 5.65% | 833.33 nM 5.16% | 10000 nM -17.4%

CCCCc1nc(-c2ccc(OCCCN(CC)CC)cc2)cn1-c1ccc(Oc2ccc(Cl)cc2)cc1 [azeliragon]
inactive: 1 nM 0.74% | 8.33 nM -0.49% | 100 nM 1.43% | 833.33 nM 1.68% | 10000 nM -13.2%
